Screening data (PubChem BioAssay)
V-ATPase pHluor = regulators of yeast V-ATPase proton transport; AID 504577; response, % at 10 µM; S. cerevisiae, pHLuorin cytosolic pH fluorescence; actives 0.37% (n = 350,000); in the data active means response mostly above about 7.3%, no sharp cut-off; inactive means mostly below about 5.4%; further: actives read high
ADAM10 inh = inhibits human ADAM10; actives 0.62% (n = 370,000); recombinant ADAM10, EDANS/DABCYL FRET peptide cleavage, 3 h; inhibition, % at 7 µM; O14672; AID 720582;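 active means inhibition above a per-campaign cutoff equal to the mean of compounds falling between control-based bounds plus 3 SD, cut at about 20% in these data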;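 further: 0% = DMSO wells while the 100% control is not disclosed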
ADAM17 inh = inhibitors of human ADAM17; inhibition, % at 6.95 µM; actives 0.83% (n = 370,000); recombinant ADAM17, EDANS/DABCYL FRET peptide cleavage; P78536;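 active means inhibition above the mean of compounds lying between control limits plus 3 SD, set per campaign, cut at about 8.5% in these data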;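 further: 0% = DMSO-only wells as the low control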
KLK7 zymogen act = activators of human kallikrein-7 zymogen; purified proKLK7, EDANS-DABCYL substrate fluorescence; 100% is mature enzyme control, 0% vehicle; activation, % at 7 µM; actives 0.9% (n = 370,000); AID 652039;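 active means activation above the mean of all tested compounds plus 3 SD, computed per campaign excluding outliers beyond control limits, cut at about 13% in these data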
Target sequence (P49862 whole entry, looked up): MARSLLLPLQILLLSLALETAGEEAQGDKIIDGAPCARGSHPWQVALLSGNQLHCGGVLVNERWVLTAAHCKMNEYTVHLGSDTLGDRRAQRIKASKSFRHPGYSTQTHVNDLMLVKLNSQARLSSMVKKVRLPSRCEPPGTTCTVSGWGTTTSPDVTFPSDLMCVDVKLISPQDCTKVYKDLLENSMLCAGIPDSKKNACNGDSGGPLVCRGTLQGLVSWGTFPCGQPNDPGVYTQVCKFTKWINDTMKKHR
ADAM10 ctr = ADAM10 inhibition, counter-screen for ADAM17 exosite hits; shares compounds with ADAM17 inh; recombinant ADAM10, EDANS/DABCYL FRET peptide cleavage, 3 h; inhibition, % at 6.95 µM; actives 47% (n = 2,900); AID 743256;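 active means mean inhibition over the triplicate runs exceeds the activity threshold set in the earlier primary screen, cut at about 20% in these data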;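 further: 0% = DMSO wells and 100% = marimastat wells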
ADAM17 confirm = human ADAM17 inhibition, confirmation; shares compounds with ADAM17 inh; recombinant ADAM17, EDANS/DABCYL QFRET peptide cleavage; inhibition, % at 6.95 µM; actives 65% (n = 2,900); AID 743257;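 active means mean inhibition across replicates above the hit cutoff set in the primary screen, cut at about 8.5% in these data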;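 further: 0% = DMSO wells and 100% = marimastat wells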
Starred values were filed as active, the others as inactive; i = inactive; . = not tested or not shown. Only some compounds are listed: those with a hit (about 2.3% of all), similar ones and a draw of the others.

SMILES | V-ATPase pHluor | ADAM10 inh | ADAM17 inh | KLK7 zymogen act | ADAM10 ctr | ADAM17 confirm
O=[N+]([O-])CC(c1ccccc1)P(=O)(c1ccccc1)c1ccccc1 (stereo not given) | -3 | 1 | 16* | 0 | -3 | 32*
Cc1ccc(C(=O)NC2CCCCN(Cc3ccc(Cl)cc3)C2=O)c(C)c1 (stereo not given) | . | -4 | -3 | 0 | . | .
COc1ccc([C@H]2CC(=O)C=C(/C=C/c3ccccc3)C2)cc1OC | 0 | 13 | 13* | 0 | -2 | 6
COC(=O)[C@]12C[C@H](CC(=O)NCc3ccc(OC)c(OC)c3)C(=O)N(CCC3=CCCCC3)C1=C[C@H](C(C)C)O[C@@H]2C1CC1 | . | 7 | 1 | 0 | . | .
COC(=O)c1ccc(-c2sc3nc(N4CCOCC4)c4c(c3c2N)CCCC4)o1 | . | -61 | -24 | -6 | . | .
Cc1n[nH]c(C)c1S(=O)(=O)NCCc1cccc(F)c1 | . | -8 | -1 | 0 | . | .
CCN1C(=O)[C@H]2[C@@H](c3ccc(-c4ccc(C(C)=O)cc4)cc3)N3CCC[C@@]3(C(=O)OC)[C@H]2C1=O | 6 | 16 | 9.7* | 1 | -9 | 0
CC(C)NC(=O)N(C)C[C@H]1Oc2ccc(NC(=O)Nc3ccccc3)cc2C(=O)N([C@@H](C)CO)C[C@@H]1C | -4 | -4 | 11* | 0 | 2 | 5
O=C(c1ccccc1F)N1CCN(S(=O)(=O)c2ccc(S(=O)(=O)N3CCCCC3)cc2)CC1 | 0 | 7 | 8.8* | 0 | -13 | -4
COc1cc(C(=O)NC(=S)NNC(=O)c2cnccn2)cc(OC)c1OC | -4 | 9 | 11* | -1 | 4 | 3
CC(=O)Nc1nc2n(n1)C(c1ccccc1)C=C(c1ccccc1)N2 (stereo not given) | 4 | . | . | . | . | .
Cc1ccc(CN2CCCCC(NC(=O)c3cccc(F)c3)C2=O)cc1 (stereo not given) | . | -2 | -1 | 0 | . | .
CCC(C)NS(=O)(=O)c1ccc(S(=O)(=O)N(CC(=O)Nc2ccccc2)Cc2ccco2)cc1 (stereo not given) | 1 | 10 | 8.9* | 1 | 20* | 11*
CCCCCC(=O)N1C[C@@H](O)[C@H](n2cc(COC(=O)c3ccccc3)nn2)C[C@@H]1c1ccc(C)cc1 | 1 | 1 | 4 | 0 | . | .
CSc1ncccc1C(=O)OCC(=O)Nc1ccc(S(=O)(=O)N2CCCC2)cc1 | -2 | 9 | 9.5* | 1 | 1 | 6
CCCCOc1cc(C)nc(NCc2ccccc2)n1 | -5 | 14 | 11* | 1 | 16 | 8
CCOC(=O)[C@@H]1[C@H]2COc3ccc(Br)cc3[C@H]2N2C(=O)N(c3ccc(C)cc3)C(=O)[C@]12C | -2 | 14 | 8.8* | 0 | 33* | 22*
N/C(=N\N=C\c1ccc(O)cc1)c1nonc1N | 2 | 14 | 10* | -1 | 17 | 9.2*
O=C(OC12CCCN(C1)/C(=C/c1cccnc1)C2)c1cccc(F)c1 (stereo not given) | . | 0 | 3 | 1 | . | .
Cc1cccc(NC(=O)c2nc[nH]c2C(=O)N[C@@H](CC(C)C)C(=O)OC(C)(C)C)c1 | 1 | 19 | 11* | 0 | 30* | 16*
COC(=O)[C@]12C[C@H](CC(=O)NCc3ccc(C)o3)C(=O)N(Cc3ccccc3)C1=C[C@H](C(C)(C)C)O[C@@H]2C | . | 9 | 10* | 0 | 11 | 6
CCOC(=O)CC(=O)CSCC(=O)Nc1ccc(C)cc1 | -1 | 1 | 9.1* | -1 | 6 | 7
CCCc1ccc(-c2cc(NC(=O)Cc3c(C)[nH]c4ccccc34)ccc2N(C)c2cccnc2)cc1 | . | -7 | 7 | 0 | . | .
Nc1cc(S(=O)(=O)N2CCCCC2)ccc1Oc1ccc(Cl)cc1 | -1 | 20 | 8.8* | 0 | 17 | 11*
COC(=O)[C@]12C[C@H](CC(=O)NCc3cccc4ccccc34)C(=O)N(Cc3ccc(Cl)cc3Cl)C1=C[C@H](C(C)C)O[C@@H]2C1CC1 | . | -3 | -6 | 0 | . | .
SMILES | V-ATPase pHluor | ADAM10 inh | ADAM17 inh | KLK7 zymogen act | ADAM10 ctr | ADAM17 confirm
[C-]#[N+][C@]12C(=O)[C@H](C=C(Cl)[C@@]1(C)C=C)C(C)(C)[C@H]1C(=O)N(C)c3cccc2c31 | . | 2 | 0 | 0 | . | .
C[C@H]1CN([C@@H](C)CO)C(=O)Cc2cc(NC(=O)C3CC3)ccc2O[C@H]1CN(C)Cc1ccc(Oc2ccccc2)cc1 | -1 | 19 | 9.3* | 0 | 29* | 19*
CCOc1ccc2nc(NC(=O)C3CCN(S(=O)(=O)c4cnc[nH]4)CC3)sc2c1 | -2 | -2 | 8.7* | 1 | 4 | 7
COc1ccc(-c2coc3cc(O[C@@H]4O[C@H](CO)[C@@H](O)[C@H](O)[C@H]4O)ccc3c2=O)cc1 | 9 | -5 | -2 | 0 | . | .
Nc1cc(N)cc(-c2nc3ccccc3[nH]2)c1 | 0 | -6 | 2 | 0 | . | .
CCCCN(C(=O)NC(=O)C1=C(N2CCOCC2)/C(=C/c2ccccc2)CC1)S(C)(=O)=O | 1 | i | -139 | -291 | . | .
N#Cc1c(NC(=O)COC(=O)C2CC3C=CC2C3)oc(-c2ccccc2)c1-c1ccccc1 (stereo not given) | 3 | 16 | 8.9* | 1 | -14 | -2
COc1ccc(-n2c(COc3ccccc3)nnc2SCc2nc3ccccc3[nH]2)cc1 | . | -8 | -4 | 0 | . | .
COc1ccc(C)cc1NC(=O)CSc1nnc(CC(=O)Nc2ccccc2C)n1C | 13 | 7 | 8.7* | 0 | 3 | 0
C[C@H](O)[C@@H]1C(=O)N2CCc3c([nH]c4c(-c5ccccc5)cccc34)[C@@H]2C[C@@H]1N(C)C(=O)c1cc(Cl)cc(Cl)c1 | . | -44 | -14 | -1 | . | .
CCCCC(=O)N1CCN(C(=O)c2ccc3nc(C)n(C4CCCC4)c3c2)CC1 | . | -5 | -2 | 0 | . | .
O=C(N[C@H](Cc1ccccc1)C(=O)N1CCN(c2ncccn2)CC1)[C@H]1O[C@@H](n2ccc(=O)[nH]c2=O)[C@H](O)[C@@H]1O | . | -28 | -9 | 1 | . | .
NC1=NC2(CCC(c3ccccc3)CC2)n2c(nc3ccccc32)N1 (stereo not given) | 2 | 0 | 9.0* | 0 | 12 | 7
COc1cc(C)c(C(=O)Oc2cc(C)c(C(=O)O)c(O)c2C)c(O)c1C | -1 | 10 | 11* | 0 | 15 | 11*
CN(C)CCCNc1oc(/C=C/c2ccccc2)nc1C#N | 2 | -50 | -13 | 1 | . | .
CCc1c(-c2ccc(Cl)cc2)ncn1Cc1cccc(-c2ccccc2)c1 | . | 18 | 12* | 1 | 1 | 6
Cc1cc2c(c(=O)o1)[C@@]1(C(=O)N(C)c3ccc([N+](=O)[O-])cc31)C1=C(CCCC1=O)O2 | . | 4 | 8.7* | 0 | 0 | 4
COc1ccccc1CNC(=O)c1c(N)n(CCCN2CCOCC2)c2nc3ccccc3nc12 | 1 | i | -418 | -30 | . | .
CC1CN(C(=O)COc2ncnc3ccccc23)CC(C)O1 (stereo not given) | -2 | -4 | 9.7* | 0 | -6 | 1
CCc1ccc(NS(=O)(=O)c2ccc3[nH]cc(C(=O)N4CCc5ccccc54)c(=O)c3c2)cc1 | -5 | 12 | 10* | -1 | 14 | 11*
CC1C(=O)C(C)C(c2cc(Cl)ccc2O)NC1c1cc(Cl)ccc1O (stereo not given) | 0 | 18 | 9.6* | 0 | 32* | 17*
